Measured values reported in PubChem BioAssay (Tox21).
Values without a mark were called inactive. Results filed as inconclusive are left out. Entries that show only a call come without a potency. Active and inactive are the calls of the source. Unless noted, the call rests on the fitted dose curve.

Legend:
[1] = molecular target: Gonadotropin-releasing hormone receptor (Homo sapiens) (UniProt P30968); assay: Human gonadotropin-releasing hormone receptor (GnRHR) small molecule agonists, calcium flux assay in GnRHR-HEK293 cells (AID 1920063); further: nearly all actives have a fitted effect of over 35% in size; further: potency means the concentration at half of the fitted maximal effect
Gonadotropin-releasing hormone receptor (Homo sapiens), sequence (P30968 whole entry, looked up): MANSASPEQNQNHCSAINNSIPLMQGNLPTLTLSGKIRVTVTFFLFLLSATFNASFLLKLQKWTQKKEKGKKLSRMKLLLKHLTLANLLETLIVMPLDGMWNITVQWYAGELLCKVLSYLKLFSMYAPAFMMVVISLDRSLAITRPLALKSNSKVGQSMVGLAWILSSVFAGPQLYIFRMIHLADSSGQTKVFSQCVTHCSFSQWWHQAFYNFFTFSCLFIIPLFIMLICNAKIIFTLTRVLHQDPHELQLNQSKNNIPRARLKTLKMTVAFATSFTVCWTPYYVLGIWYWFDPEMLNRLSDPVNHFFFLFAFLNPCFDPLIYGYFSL
Outline: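 Agonist activity was measured as intracellular calcium flux in HEK293 cells engineered to stably express human GnRHR. After dye loading for 1 hour at 37 C, compounds in DMSO were added and fluorescence was followed for 3 minutes.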

[2] = molecular target: KiSS-1 receptor (Homo sapiens) (UniProt Q969F8); assay: Human kisspeptin (KISS1R) small molecule agonists, calcium flux assay in KISS1R-HEK293 cells (AID 1920064; active means well fitted activation curve with a large enough effect in the repeat runs)
KiSS-1 receptor (Homo sapiens), sequence (Q969F8 whole entry, looked up): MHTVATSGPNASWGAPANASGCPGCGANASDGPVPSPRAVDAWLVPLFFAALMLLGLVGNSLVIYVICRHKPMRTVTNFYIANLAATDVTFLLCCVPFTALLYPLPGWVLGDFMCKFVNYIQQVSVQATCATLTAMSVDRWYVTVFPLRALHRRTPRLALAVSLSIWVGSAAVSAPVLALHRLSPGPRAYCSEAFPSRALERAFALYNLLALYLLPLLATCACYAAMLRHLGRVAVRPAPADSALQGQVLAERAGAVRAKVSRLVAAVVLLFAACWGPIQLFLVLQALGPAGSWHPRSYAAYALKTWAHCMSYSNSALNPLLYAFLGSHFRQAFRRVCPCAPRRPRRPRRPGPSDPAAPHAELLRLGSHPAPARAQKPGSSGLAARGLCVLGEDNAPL
Outline: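 Agonist activity is monitored as intracellular calcium rise in engineered HEK293 cells carrying human KISS1R. Cells are dye-loaded for 1 h at 37 C before compound addition, and fluorescence is recorded for 3 min.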

[3] = G protein-coupled receptor (GPCR) small molecule agonists, calcium flux assay: HEK293 wild type cell line counter screen (AID 1920065); further: potency means the concentration at half of the fitted maximal effect
Outline: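 Seed cells, incubate 18 h (37 C, 5% CO2); add calcium dye, 1 h at 37 C; pin-transfer compounds, ATP control or DMSO; read fluorescence 480/540 nm each second for 3 min.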

[4] = p53 small molecule agonists, cell-based qHTS assay with human liver microsomes (AID 1963577);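 further: p53 response element beta-lactamase reporter cells with liver microsomes plus NADPH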
Outline: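 16 h, 37 C exposure of p53RE-bla cells to compounds with human liver microsomes and NADPH (0.5 mg/mL final each); detection via LiveBLAzer mixture, 2 h dark at room temperature.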

[5] = p53 small molecule agonists, cell-based qHTS assay with rat liver microsomes (AID 1963578)
Outline: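 With rat liver microsomes and NADPH present (0.5 mg/mL final each), p53RE-bla cells are treated with compound for 16 h at 37 C. LiveBLAzer detection mixture is then applied for 2 h at room temperature in the dark.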

[6] = p53 small molecule agonists, cell-based qHTS assay with rat liver microsomes: qHTS cell viability counter screen (AID 1963580); further: nearly all actives have a fitted effect of over 45% in size; further: potency means the concentration at half of the fitted maximal effect
Outline: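 Cytotoxicity counter screen: intracellular ATP read by CellTiter-Glo luminescence in the p53 reporter wells. HCT-116 p53RE-bla cells were treated for 16 h at 37 C alongside rat liver microsomes and NADPH, each 0.5 mg/mL final.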

[7] = p53 small molecule agonists, cell-based qHTS assay: qHTS cell viability counter screen (AID 1963581); further: nearly all actives have a fitted effect of over 45% in size; further: potency means the concentration at half of the fitted maximal effect
Outline: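 Viability was counter-screened in parallel with the p53 agonist reporter by measuring intracellular ATP luminescence in the same HCT-116 p53RE-bla wells after 16 h compound treatment at 37 C.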

[8] = molecular target: 5-hydroxytryptamine receptor 2A (Homo sapiens) (UniProt P28223); assay: 5-hydroxytryptamine receptor 2A (HTR2A) small molecule agonists, cell-based qHTS assay (AID 1963587); further: nearly all actives have a fitted effect of over 30% in size; further: potency means the concentration at half of the fitted maximal effect
5-hydroxytryptamine receptor 2A (Homo sapiens), sequence (P28223 whole entry, looked up): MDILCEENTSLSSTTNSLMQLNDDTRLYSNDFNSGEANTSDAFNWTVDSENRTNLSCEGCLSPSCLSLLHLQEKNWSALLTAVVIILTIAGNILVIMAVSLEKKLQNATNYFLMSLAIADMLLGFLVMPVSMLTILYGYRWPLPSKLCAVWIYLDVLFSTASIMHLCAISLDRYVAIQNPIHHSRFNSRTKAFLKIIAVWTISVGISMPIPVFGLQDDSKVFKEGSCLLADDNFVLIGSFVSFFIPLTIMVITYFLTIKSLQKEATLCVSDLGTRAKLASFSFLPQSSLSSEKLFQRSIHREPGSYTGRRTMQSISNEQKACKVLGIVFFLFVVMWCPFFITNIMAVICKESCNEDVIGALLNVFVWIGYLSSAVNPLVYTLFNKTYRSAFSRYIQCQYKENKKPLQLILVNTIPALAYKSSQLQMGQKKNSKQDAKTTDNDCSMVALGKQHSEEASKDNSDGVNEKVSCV
Outline: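 Kinetic calcium-flux fluorescence (2 min, 1 sec intervals) after compound addition in agonist mode. HTR2A-CHO cells were cultured 18 h, then dye-loaded 1 h at 37 C.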

[9] = molecular target: Muscarinic acetylcholine receptor M1 (Homo sapiens) (UniProt P11229); assay: Cholinergic receptor muscarinic 1 (CHRM1) small molecule antagonists, cell-based qHTS assay (AID 1963588); further: nearly all actives have a fitted effect of over 40% in size; further: potency means the concentration at half of the fitted maximal effect
Muscarinic acetylcholine receptor M1 (Homo sapiens), sequence (P11229 whole entry, looked up): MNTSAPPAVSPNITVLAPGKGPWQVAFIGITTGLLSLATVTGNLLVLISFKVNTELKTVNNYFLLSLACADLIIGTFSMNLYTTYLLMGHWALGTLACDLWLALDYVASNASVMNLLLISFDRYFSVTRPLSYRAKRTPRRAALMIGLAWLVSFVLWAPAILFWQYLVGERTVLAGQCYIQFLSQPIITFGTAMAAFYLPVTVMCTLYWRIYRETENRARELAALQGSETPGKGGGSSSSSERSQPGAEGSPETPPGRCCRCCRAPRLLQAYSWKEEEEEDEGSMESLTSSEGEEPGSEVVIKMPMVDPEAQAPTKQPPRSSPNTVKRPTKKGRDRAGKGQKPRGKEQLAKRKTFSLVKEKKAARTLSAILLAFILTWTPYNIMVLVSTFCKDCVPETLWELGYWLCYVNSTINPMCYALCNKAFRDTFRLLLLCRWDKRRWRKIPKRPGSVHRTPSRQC
Outline: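 Compounds were tested at 15 concentrations in three independent runs. Dye-loaded CHRM1-CHO cells were exposed 5 min at room temperature before stimulation by acetylcholine added at 50nM. Intracellular calcium was read kinetically on FDSS for 3 min.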

[10] = molecular target: Muscarinic acetylcholine receptor M1 (Homo sapiens) (UniProt P11229); assay: Cholinergic receptor muscarinic 1 (CHRM1) small molecule agonists, cell-based qHTS assay (AID 1963589); further: nearly all actives have a fitted effect of over 35% in size
Outline: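 Cells were plated and incubated 18 h at 37 C/5% CO2, loaded with calcium dye for 1 h at 37 C, then treated with compounds in DMSO. Fluorescence was recorded kinetically at 1 sec intervals.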

[11] = cAMP Responsive Elements (CRE) small molecule agonists, cell-based qHTS assay (AID 1963590)
Outline: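 Cells carrying a CRE-driven beta-lactamase reporter (HEK 293T) are seeded, incubated overnight (18 h), and treated with test compounds for 3 h at 37 C; reporter activity is then detected with a FRET substrate after 2 h at room temperature.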

[12] = molecular target: Beta-2 adrenergic receptor (Homo sapiens) (UniProt P07550); assay: Adrenergic beta2 receptor (ADRB2) small molecule antagonists, cell-based qHTS assay (AID 1963592); further: nearly all actives have a fitted effect of over 50% in size; further: potency means the concentration at half of the fitted maximal effect; on activity change, negative = inhibition: series mostly up to about 92 µM
Beta-2 adrenergic receptor (Homo sapiens), sequence (P07550 whole entry, looked up): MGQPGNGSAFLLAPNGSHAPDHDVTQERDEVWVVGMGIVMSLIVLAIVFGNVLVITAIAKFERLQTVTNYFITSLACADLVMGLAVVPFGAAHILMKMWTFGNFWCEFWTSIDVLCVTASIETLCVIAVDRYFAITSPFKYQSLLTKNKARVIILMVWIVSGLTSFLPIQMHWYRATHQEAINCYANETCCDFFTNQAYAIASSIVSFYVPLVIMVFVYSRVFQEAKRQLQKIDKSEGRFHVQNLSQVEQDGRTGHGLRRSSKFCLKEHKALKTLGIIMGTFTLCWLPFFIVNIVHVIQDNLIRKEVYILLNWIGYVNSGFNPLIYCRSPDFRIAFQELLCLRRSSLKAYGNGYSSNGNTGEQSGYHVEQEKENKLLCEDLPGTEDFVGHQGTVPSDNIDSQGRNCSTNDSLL
Outline: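 Assay format: CHO-ADRB2 cells, 18-20hr seeding at 37C/5% CO2, then compound plus 1nM isoproterenol agonist mix for 0.5hr RT. Homogeneous time-resolved fluorescence cAMP detection after 1hr, expressed as 665/615 nm ratio.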

[13] = molecular target: Beta-2 adrenergic receptor (Homo sapiens) (UniProt P07550); assay: Adrenergic beta2 receptor (ADRB2) small molecule agonists, cell-based qHTS assay (AID 1963593);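 further: CHO cells stably overexpressing human ADRB2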
Outline: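 CHO cells stably over-expressing ADRB2 were plated overnight at 37C, then dosed with compounds plus a stimulation mix containing 100uM IBMX and 25uM Ro-20-1724 for 0.5hr at room temperature. cAMP was measured by HTRF competition, 1hr.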

[14] = molecular target: D(2) dopamine receptor (Homo sapiens) (UniProt P14416); assay: Dopamine D2 receptor (DRD2) small molecule antagonists, cell-based qHTS assay (AID 1963595; active means well fitted inhibition curve with a large enough effect in the signal ratio in the repeat runs, with a control signal flat; the % refers to the signal ratio; further: potency means the concentration at half of the fitted maximal effect)
D(2) dopamine receptor (Homo sapiens), sequence (P14416 whole entry, looked up): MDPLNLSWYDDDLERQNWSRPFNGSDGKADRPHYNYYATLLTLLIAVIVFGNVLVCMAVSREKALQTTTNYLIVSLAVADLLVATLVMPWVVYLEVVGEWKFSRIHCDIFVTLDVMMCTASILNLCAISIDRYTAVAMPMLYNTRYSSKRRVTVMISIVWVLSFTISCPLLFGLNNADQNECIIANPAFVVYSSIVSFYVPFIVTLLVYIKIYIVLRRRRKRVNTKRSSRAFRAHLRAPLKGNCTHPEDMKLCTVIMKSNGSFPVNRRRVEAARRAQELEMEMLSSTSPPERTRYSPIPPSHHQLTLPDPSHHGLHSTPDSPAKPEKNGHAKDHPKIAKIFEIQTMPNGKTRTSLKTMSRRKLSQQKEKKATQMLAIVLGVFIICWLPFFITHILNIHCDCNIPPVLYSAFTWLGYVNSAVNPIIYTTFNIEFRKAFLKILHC
Outline: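 HTRF cAMP read-out at 665 and 620 nm emission (340 nm excitation). Antagonist mode: compounds were tested against 12 nM quinpirole in DRD2-HEK293 cells, with 200 nM NKH477 raising cAMP and 0.1 mM Ro20-1724 blocking its breakdown.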

[15] = p53 small molecule agonists, cell-based qHTS assay with human liver microsomes: qHTS cell viability counter screen (AID 1963579); further: nearly all actives have a fitted effect of over 45% in size
Outline: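 In this multiplexed counter screen, the reporter plates were subsequently treated with CellTiter-Glo so that cell viability, reflected by luminescence, could be recorded for p53RE-bla cells dosed 16 h with compounds under microsomal activation (HLM and NADPH).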

[16] = molecular target: 5-hydroxytryptamine receptor 2A (Homo sapiens) (UniProt P28223); assay: 5-hydroxytryptamine receptor 2A (HTR2A) small molecule antagonists, cell-based qHTS assay (AID 1963586); further: nearly all actives have a fitted effect of over 45% in size; further: potency means the concentration at half of the fitted maximal effect
Outline: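 CHO cells stably expressing human HTR2A were plated for 18 h at 37 C, then loaded with calcium dye for 1 h. Compounds were preincubated 5 min at room temperature before DOI (4 nM solution) was added. Kinetic fluorescence was read for 3 min.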

[17] = cAMP Responsive Elements (CRE) small molecule antagonists, cell-based qHTS assay (AID 1963591; active means well fitted inhibition curve with a large enough effect in the signal ratio in the repeat runs, not every such curve was filed as active; the % refers to the signal ratio)
Outline: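 Cells (CRE-bla HEK 293T, DMEM with 10% dialyzed FBS and 25 mM HEPES) are seeded and incubated 18 h. Compounds are added with NKH477 agonist at 0.25 uM final for 3 h, then FRET substrate for 2 h.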

[18] = molecular target: D(2) dopamine receptor (Homo sapiens) (UniProt P14416); assay: Dopamine D2 receptor (DRD2) small molecule agonists, cell-based qHTS assay (AID 1963594); further: nearly all actives have a fitted effect of over 35% in size
Outline: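 cAMP accumulation in DRD2-HEK293 cells measured by HTRF after 1 h detection; compounds added 10 min before NKH477 (200nM […]) forskolin-analogue stimulation, 30 min at room temperature, with Ro20-1724 present at 0.1 mM final.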

[19] = Nuclear factor erythroid 2-related factor 2/antioxidant responsive element (Nrf2/ARE) small molecule agonists: luciferase reporter gene qHTS assay in human keratinocytes (AID 1919969); further: nearly all actives have a fitted effect of over 35% in size
[20] = p53 small molecule agonists, cell-based qHTS assay (AID 1963582; active means well fitted activation curve with a large enough effect in the signal ratio in the repeat runs, not every such curve was filed as active; the % refers to the signal ratio)
Outline: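 Cells carrying a p53-responsive bla reporter are treated with test compounds for 16 h at 37 C; beta-lactamase activity is then detected with LiveBLAzer B/G FRET substrate after 2 h at room temperature.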

SMILES: [O-][n+]1ccccc1SSc1cccc[n+]1[O-]
- activity change [1]: 17.2% [at 11.8 µM, stronger effect = higher value]
- activation [2]: 1.71% [at 15.8 µM]
- Potency [3]: 4.65 µM (active)
- activation [4]: -14.9% [at 13.5 µM]
- activation [5]: -12.8% [at 13.6 µM]
- Potency [6]: 0.547 µM (active)
- activity change, negative = cytotoxicity [7]: 8.83% [at 13.5 µM]
- Potency [8]: 9.28 µM (active)
- activity, negative = inhibition [9]: 9.35% [at 12.6 µM]
- activation [10]: 14.1% [at 15.8 µM]
- activation [11]: -1.24% [at 19 µM]
- activity change, negative = inhibition [12]: 11.4% [at 19 µM]
- activation [13]: 17.9% [at 19 µM]
- activity change, negative = inhibition [14]: -21.1% [at 18.9 µM]

SMILES: CCCCCC
- Potency [1]: inactive
- Potency [2]: inactive
- Potency [3]: inactive
- Potency [4]: inactive
- Potency [5]: inactive
- Potency [15]: inactive
- Potency [6]: inactive
- Potency [16]: inactive
- Potency [8]: inactive
- Potency [9]: inactive
- Potency [10]: inactive
- Potency [11]: inactive
- Potency [17]: inactive
- Potency [12]: inactive
- Potency [13]: inactive
- Potency [18]: inactive

SMILES: CCN(CC)CCCN(c1ccccc1)C1Cc2ccccc2C1
- Potency [19]: inactive
- Potency [4]: inactive
- Potency [5]: inactive
- Potency [15]: inactive
- Potency [6]: inactive
- Potency [7]: inactive
- Potency [16]: 11.6 µM (active)
- Potency [8]: inactive
- Potency [10]: inactive
- Potency [12]: 0.106 µM (active)
- Potency [14]: inactive

SMILES: O=C1Cc2cc(CCN3CCN(c4nsc5ccccc45)CC3)c(Cl)cc2N1
- Potency [1]: inactive
- Potency [2]: inactive
- Potency [3]: inactive
- Potency [4]: inactive
- Potency [5]: inactive
- Potency [15]: inactive
- Potency [6]: inactive
- Potency [8]: inactive
- Potency [9]: 5.16 µM (active)
- Potency [10]: inactive
- Potency [11]: inactive
- Potency [12]: inactive
- Potency [18]: inactive

SMILES: COc1cc(C=C2CCC/C(=C\c3ccc(O)c(OC)c3)C2=O)ccc1O
- Potency [1]: inactive
- Potency [2]: inactive
- Potency [3]: inactive
- Potency [4]: inactive
- Potency [5]: inactive
- Potency [15]: inactive
- Potency [7]: 14.1 µM (active)
- Potency [20]: inactive
- Potency [16]: 18.3 µM (active)
- Potency [9]: inactive
- Potency [10]: inactive
- Potency [12]: inactive
- Potency [13]: inactive
- Potency [18]: inactive
- Potency [14]: inactive

SMILES: CCOC(=O)c1ccccc1C(=C1C=C(Br)C(=O)C(Br)=C1)c1cc(Br)c(O)c(Br)c1
- Potency [1]: inactive
- Potency [2]: inactive
- Potency [3]: inactive
- Potency [4]: inactive
- Potency [5]: inactive
- Potency [15]: inactive
- Potency [6]: inactive
- Potency [8]: inactive
- Potency [12]: inactive
- Potency [18]: inactive
- Potency [14]: inactive

SMILES: CN1CCN(CCCN2c3ccccc3Sc3ccc(S(=O)(=O)N(C)C)cc32)CC1
- Potency [1]: inactive
- Potency [2]: inactive
- Potency [3]: inactive
- Potency [4]: inactive
- Potency [5]: inactive
- Potency [15]: inactive
- Potency [6]: inactive
- Potency [7]: inactive
- Potency [20]: inactive
- Potency [8]: inactive
- Potency [9]: 5.16 µM (active)
- Potency [10]: inactive
- Potency [18]: inactive
- Potency [14]: 0.0473 µM (active)

SMILES: CCCCCCCCCc1ccc(OCCOCCO)cc1
- Potency [1]: 13 µM (active)
- Potency [2]: inactive
- Potency [3]: inactive
- Potency [4]: inactive
- Potency [5]: inactive
- Potency [15]: inactive
- Potency [6]: inactive
- Potency [7]: inactive
- Potency [16]: 5.58 µM (active)
- Potency [8]: 20.5 µM (active)
- Potency [10]: inactive
- Potency [12]: inactive
- Potency [13]: inactive
- Potency [18]: inactive
- Potency [14]: 25.6 µM (active)
